From PubChem BioAssay (Tox21)
Records with an inconclusive call do not appear. Calls of active or inactive are those of the source. Calls come from the whole dose curve.

How the values were obtained:
[1] = target: Acetylcholinesterase (Homo sapiens) (UniProt P22303); assay: Acetylcholinesterase (AChE) small molecule antagonists: colormetric cell-based qHTS assay (AID 1347395); note: nearly all actives have a fitted effect of over 30% in size; note: potency is the fitted concentration of half-maximal effect
Chain of Acetylcholinesterase (Homo sapiens) (P22303 whole entry, looked up): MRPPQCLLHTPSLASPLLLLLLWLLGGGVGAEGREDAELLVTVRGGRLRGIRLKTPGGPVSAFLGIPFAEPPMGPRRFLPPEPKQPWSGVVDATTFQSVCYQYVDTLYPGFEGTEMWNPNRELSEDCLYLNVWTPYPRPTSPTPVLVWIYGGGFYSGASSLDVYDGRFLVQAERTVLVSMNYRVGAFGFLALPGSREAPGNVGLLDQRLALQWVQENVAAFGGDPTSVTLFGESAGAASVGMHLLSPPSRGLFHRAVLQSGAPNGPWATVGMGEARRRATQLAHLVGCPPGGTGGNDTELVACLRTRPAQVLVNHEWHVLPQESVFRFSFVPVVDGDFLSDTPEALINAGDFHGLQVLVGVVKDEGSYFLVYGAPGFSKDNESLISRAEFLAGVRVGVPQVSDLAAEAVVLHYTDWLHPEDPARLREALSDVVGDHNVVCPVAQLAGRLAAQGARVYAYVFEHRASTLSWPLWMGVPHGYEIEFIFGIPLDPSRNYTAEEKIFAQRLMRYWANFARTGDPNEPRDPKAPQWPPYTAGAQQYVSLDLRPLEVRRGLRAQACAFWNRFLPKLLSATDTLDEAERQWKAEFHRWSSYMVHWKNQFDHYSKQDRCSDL
In short: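 SH-SY5Y cells; cpd 30 min 37 C; + DTNB/acetylthiocholine, 90 min 37 C; colorimetric thiocholine read; qHTS.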

[2] = target: Acetylcholinesterase (Homo sapiens) (UniProt P22303); assay: Acetylcholinesterase (AChE) small molecule antagonists: enzyme-based qHTS assay (AID 1347397); conditions: Potency: AChE enzyme activity inhibition; outcome: AChE enzyme activity inhibition; note: nearly all actives have a fitted effect of over 55% in size; note: potency is the fitted concentration of half-maximal effect
In short: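 First, recombinant human AChE (50 mU/mL as dispensed) received test compound or DMSO. Second, plates stood 30 min at room temperature. Third, DTNB and acetylthiocholine were added, followed by 10 min at room temperature and colorimetric detection.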

[3] = target: Acetylcholinesterase (Homo sapiens) (UniProt P22303); assay: Acetylcholinesterase (AChE) small molecule antagonists: fluorescence cell-based qHTS assay (AID 1347398); conditions: Potency: AChE activity; outcome: AChE activity; note: nearly all actives have a fitted effect of over 50% in size; note: potency is the fitted concentration of half-maximal effect
In short: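 Homogeneous quantitative HTS format. SH-SY5Y cells seeded at 2,000 per well settle overnight at 37 C. Compound pretreatment runs 30 min (37 C, 5% CO2); substrate/probe mix then reacts 40 min at RT before reading 490/520 nm.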

[4] = target: Acetylcholinesterase (Homo sapiens) (UniProt P22303); assay: Acetylcholinesterase (AChE) small molecule antagonists: enzyme-based qHTS assay with human liver microsomes (AID 1347399); conditions: Potency: qHTS inhibition; outcome: qHTS inhibition; note: nearly all actives have a fitted effect of over 60% in size
In short: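 Recombinant human AChE (50 mU/mL in the enzyme mix) and human liver microsomes (0.25 mg/mL final) were preincubated with compound and NADPH (0.25 mg/mL final) for 30 min at 37 C. Acetylthiocholine/DTNB was then added; thiocholine was read colorimetrically after 10 min at room temperature.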
% is set by controls: 0 for no effect and ±100 for the full control effect.

COC(=O)C1=C(C)NC(C)=C(C(=O)OC)C1c1ccccc1[N+](=O)[O-]
inactive: Potency [1] | Potency [2] | Potency [3]

Cc1ccc(S(N)(=O)=O)cc1
inactive: Potency [1] | Potency [2] | Potency [3]

C1CCCC1
inactive: Potency [1] | Potency [2] | Potency [3]

O=C(O)CCc1nc(-c2ccccc2)c(-c2ccccc2)o1
inactive: Potency [1] | Potency [2] | Potency [3]

CCOC=C(C(=O)OCC)C(=O)OCC
inactive: Potency [1] | Potency [2] | Potency [3]

CCOC(=O)N1CCC(=C2c3ccc(Cl)cc3CCc3cccnc32)CC1
inactive: Potency [1] | Potency [2] | Potency [3]

CCCCCCCC/C=C\CCCCCCCC(=O)OC(CO)CO
inactive: Potency [1] | Potency [2] | Potency [3]

Cc1ccccc1C(N)=O
inactive: Potency [1] | Potency [2] | Potency [3]

O=C1c2ccccc2C(=O)N1CCc1noc(-c2ccc(CN3CCCCCC3)s2)n1
active: Potency [1] 6.51 µM | Potency [2] 23.1 µM | Potency [3] 3.26 µM

CC(C)(C)NCC(O)c1ccc(O)c(CO)c1 (stereo not drawn)
inactive: Potency [1] | Potency [2] | Potency [3]

C=C(C)C(=O)OCC(CC)(COC(=O)C(=C)C)COC(=O)C(=C)C
inactive: Potency [1] | Potency [2] | Potency [3]

C=CC(C)CCC=C(C)C (stereo not drawn)
inactive: Potency [1] | Potency [2] | Potency [3]

F[B-](F)(F)F
inactive: Potency [1] | Potency [2] | Potency [3]

O=C1c2c(O)ccc([N+](=O)[O-])c2C(=O)c2c([N+](=O)[O-])ccc(O)c21
active: Potency [1] 0.789 µM | Potency [2] 25 µM | Potency [3] 8.86 µM

O=[N+]([O-])c1ccc(CO)cc1
inactive: Potency [1] | Potency [2] | Potency [3]

COc1cc(NCc2ccc3nc(N)nc(N)c3c2C)cc(OC)c1OC
active: Potency [1] 8.71 µM | Potency [2] 30.9 µM | Potency [3] 3.09 µM

Cc1ccccc1C(=O)N1CC/C(=N\OS(=O)(=O)O)c2ccc(Cl)cc21
inactive: Potency [1] | Potency [2] | Potency [3]

CC(=O)C1C(=O)C=C(C)OC1=O (stereo not drawn)
inactive: Potency [1] | Potency [2] | Potency [3]

Cc1onc(-c2ccccc2Cl)c1C(=O)N[C@@H]1C(=O)N2[C@@H]1SC(C)(C)[C@@H]2C(=O)O
inactive: Potency [1] | Potency [2] | Potency [3]

c1coc(CNc2ncnc3nc[nH]c23)c1
inactive: Potency [1] | Potency [2] | Potency [3]

CC(C(=O)O)c1cccc(C(=O)c2ccccc2)c1 (stereo not drawn)
inactive: Potency [1] | Potency [2] | Potency [3]

CCOc1ccc2nc(N)sc2c1
inactive: Potency [1] | Potency [2] | Potency [3]

CSc1nnc(C(C)(C)C)c(=O)[nH]1
inactive: Potency [1] | Potency [2] | Potency [3]

N#[N+]c1ccc2c(S(=O)(=O)[O-])cccc2c1O
inactive: Potency [1] | Potency [2] | Potency [3]

CC(Cl)COP(=O)(OCC(C)Cl)OCC(C)Cl (stereo not drawn)
inactive: Potency [1] | Potency [2] | Potency [3]

C[C@H]1COc2c(C3(N)CC3)c(F)cc3c(=O)c(C(=O)O)cn1c23
inactive: Potency [1] | Potency [2] | Potency [3]

CC(C)(C)NC(=O)[C@@H]1C[C@@H]2CCCC[C@@H]2CN1C[C@@H](O)[C@H](Cc1ccccc1)NC(=O)[C@H](CC(N)=O)NC(=O)c1ccc2ccccc2n1
inactive: Potency [1] | Potency [2] | Potency [3]

CC(C)NC[C@@H](O)COc1ccc(CC(N)=O)cc1
inactive: Potency [1] | Potency [2] | Potency [3]

CCN[C@@H]1C[C@H](N)[C@@H](OC2OC(CN)=CCC2N)[C@H](O)[C@H]1O[C@H]1OC[C@](C)(O)[C@H](NC)[C@H]1O (stereo partly drawn)
inactive: activity, negative = inhibition [1] 0.264% [at 0.435 µM] | activity change, negative = inhibition [2] 0.139% [at 0.435 µM] | activity change, negative = inhibition [3] 7.61% [at 0.439 µM]

O=C1CCCCCCCCCCCC(=O)OCCO1
inactive: Potency [1] | Potency [2] | Potency [3]

CCC(C)COC(C)=O (stereo not drawn)
inactive: Potency [1] | Potency [2] | Potency [3]

CNCCCN1c2ccccc2CCc2ccccc21
inactive: Potency [1] | Potency [2] | Potency [3]

N[C@@H](Cc1ccc(O)cc1)C(=O)O
inactive: activity, negative = inhibition [1] -0.421% [at 10.5 µM] | activity change, negative = inhibition [2] -0.135% [at 10.5 µM] | activity change, negative = inhibition [3] 10.1% [at 10.5 µM]

CC(C)(C)c1cc(O)c(C(C)(C)C)cc1O
inactive: Potency [1] | Potency [2] | Potency [3]

CC(C)c1nnc2ccc(-c3ocnc3-c3cc(F)ccc3F)cn12
inactive: Potency [1] | Potency [2] | Potency [3]

CCCCCCCCCO
inactive: Potency [1] | Potency [2] | Potency [3]

CCn1nc(C(=O)O)c(=O)c2cc3c(cc21)OCO3
inactive: Potency [1] | Potency [2] | Potency [3]

F[Si-2](F)(F)(F)(F)F
inactive: Potency [1] | Potency [2] | Potency [3]

COc1cc(Cc2cnc(N)nc2N)cc(OC)c1OC
inactive: Potency [1] | Potency [2] | Potency [3]

CCCC(=O)c1cc(O)c(O)cc1O
inactive: Potency [1] | Potency [2] | Potency [3]

C=C(C#N)C(=O)OCC
inactive: Potency [1] | Potency [2] | Potency [3]

CCN(C(=O)c1cc(C)cc(OC[C@H](C)Nc2ccncc2)c1)C(C)C
active: Potency [1] 12.5 µM | Potency [2] 22.2 µM | Potency [3] 6.26 µM

CC(=O)O[C@]1(C(C)=O)CC[C@H]2[C@@H]3C[C@H](C)C4=CC(=O)CC[C@]4(C)[C@H]3CC[C@@]21C
inactive: Potency [1] | Potency [2] | Potency [3]

COc1ccc(CCN(C)CCCC(C#N)(c2ccc(OC)c(OC)c2)C(C)C)cc1OC (stereo not drawn)
inactive: Potency [1] | Potency [2] | Potency [3]

CC1(C)[C@H](C(=O)O)N2C(=O)C[C@H]2S1(=O)=O
inactive: Potency [1] | Potency [2] | Potency [3]

O=C(O)CCC(=O)C(=O)O
inactive: Potency [1] | Potency [2] | Potency [3]

CCCC(C)=O
inactive: Potency [1] | Potency [2] | Potency [3]

Cc1cnc(C(=O)NCCc2ccc(S(=O)(=O)NC(=O)NC3CCCCC3)cc2)cn1
inactive: Potency [1] | Potency [2] | Potency [3]

CCC(C)(CCC(C)C)C(=O)[O-].CCC(C)(CCC(C)C)C(=O)[O-].[Zn+2] (stereo not drawn)
inactive: Potency [1] | Potency [2] | Potency [3]

O=C(O)CCS
inactive: Potency [1] | Potency [2] | Potency [3]

CC(C)(C)c1ccc(C(O)CCCN2CCC(C(O)(c3ccccc3)c3ccccc3)CC2)cc1 (stereo not drawn)
inactive: Potency [1] | Potency [2] | Potency [3]

CN(C)C(=O)C1(N2CCCCC2)CCN(CC[C@@]2(c3ccc(Cl)c(Cl)c3)CN(C(=O)c3ccccc3)CCO2)CC1
active: Potency [1] 33.2 µM | Potency [2] 16.7 µM | Potency [3] 4.69 µM

Cc1ccc(C)c(S(=O)(=O)O)c1
inactive: Potency [1] | Potency [2] | Potency [3] | Potency [4]

CCCC(=O)Nc1ccc(OCC(O)CNC(C)C)c(C(C)=O)c1 (stereo not drawn)
inactive: Potency [1] | Potency [2] | Potency [3]

CC(C)NCC(O)COc1ccc(CC(N)=O)cc1 (stereo not drawn)
inactive: Potency [1] | Potency [2] | Potency [3]

OCc1cccnc1
inactive: Potency [1] | Potency [2] | Potency [3]

Cc1ccc(/C(=C\CN2CCCC2)c2ccccn2)cc1
inactive: Potency [1] | Potency [2] | Potency [3]

CC1=CC(C)(C)Nc2ccccc21
inactive: Potency [1] | Potency [2] | Potency [3]

C=C[C@](C)(O)CC[C@@H]1[C@@]2(C)CCCC(C)(C)[C@@H]2CC[C@@]1(C)O
inactive: Potency [1] | Potency [2] | Potency [3]

CC[C@]1(O)C[C@@H]2CN(CCc3c([nH]c4ccccc34)[C@@](C(=O)OC)(c3cc4c(cc3OC)N(C)[C@H]3[C@@](O)(C(=O)OC)[C@H](OC(C)=O)[C@]5(CC)C=CCN6CC[C@]43[C@@H]65)C2)C1
inactive: Potency [1] | Potency [2] | Potency [3]

CCC(=O)OC
inactive: Potency [1] | Potency [2] | Potency [3]

O=C1CN(/N=C/c2ccc([N+](=O)[O-])o2)C(=O)N1
inactive: Potency [1] | Potency [2] | Potency [3]

CCCCCCCCC/C=C/CC1CC(=O)OC1=O (stereo not drawn)
inactive: Potency [1] | Potency [2] | Potency [3]

O=C1c2ccccc2C(=O)N1CCl
inactive: Potency [1] | Potency [2] | Potency [3] | Potency [4]

C/C(=C(\CCO)SS/C(CCO)=C(\C)N(C=O)Cc1cnc(C)nc1N)N(C=O)Cc1cnc(C)nc1N
inactive: Potency [1] | Potency [2] | Potency [3]

CCCCC/C(=C\c1ccccc1)CO
inactive: Potency [1] | Potency [2] | Potency [3]

C[N+]1(C)CCC(OC(=O)C(O)(c2ccccc2)C2CCCC2)C1 (stereo not drawn)
inactive: Potency [1] | Potency [2] | Potency [3]
